Laboratory results: the supplement of paper PMC4466140

Target: ScPex13
Assay: SPOT peptide array binding signal intensity (averaged, normalized) (arbitrary units (background-subtracted, floor 0; scale differs between SH3 domains)); higher = stronger binding of the SH3 domain to the peptide
Outline: (§1)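 E. coli BL21(DE3) was used to express GST-fused SH3 domains from four yeast species, which were then purified on glutathione Sepharose. These were incubated at 10 μg/ml in TBS-based blocking buffer overnight at 4°C on cellulose membranes carrying synthetic 15-mer peptides, in which cysteines were replaced by serines. Binding signal is the replicate average of normalized, background-subtracted spot intensity, in arbitrary units that differ between domains.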

| Binder | SPOT peptide array binding signal intensity |
| --- | --- |
| GATNNAPTLPKRKNP | 182 |

Target: ScRvs167
Assay: as above
Outline: as §1

| Binder | SPOT peptide array binding signal intensity |
| --- | --- |
| GATNNAPTLPKRKNP | 960 |

Target: ScSho1
Assay: as above
Outline: as §1

| Binder | SPOT peptide array binding signal intensity |
| --- | --- |
| GATNNAPTLPKRKNP | ≤ 0 |

Target: ScSla1-D1-D2
Assay: as above
Outline: as §1

| Binder | SPOT peptide array binding signal intensity |
| --- | --- |
| GATNNAPTLPKRKNP | 20.8 |

Target: ScSla1-D3
Assay: as above
Outline: as §1

| Binder | SPOT peptide array binding signal intensity |
| --- | --- |
| GATNNAPTLPKRKNP | ≤ 0 |

Target: SpAbp1-D1
Assay: as above
Outline: as §1

| Binder | SPOT peptide array binding signal intensity |
| --- | --- |
| GATNNAPTLPKRKNP | 102 |

Target: SpBbc1
Assay: as above
Outline: as §1

| Binder | SPOT peptide array binding signal intensity |
| --- | --- |
| GATNNAPTLPKRKNP | 1 |

Target: SpBzz1-D1
Assay: as above
Outline: as §1

| Binder | SPOT peptide array binding signal intensity |
| --- | --- |
| GATNNAPTLPKRKNP | 286 |

Target: SpBzz1-D2
Assay: as above
Outline: as §1

| Binder | SPOT peptide array binding signal intensity |
| --- | --- |
| GATNNAPTLPKRKNP | 0.25 |

Target: SpCyk3
Assay: as above
Outline: as §1

| Binder | SPOT peptide array binding signal intensity |
| --- | --- |
| GATNNAPTLPKRKNP | ≤ 0 |

Target: SpHof1
Assay: as above
Outline: as §1

| Binder | SPOT peptide array binding signal intensity |
| --- | --- |
| GATNNAPTLPKRKNP | 2.75 |

Target: SpHof1-2
Assay: as above
Outline: as §1

| Binder | SPOT peptide array binding signal intensity |
| --- | --- |
| GATNNAPTLPKRKNP | 0.625 |

Target: SpHof1-3
Assay: as above
Outline: as §1

| Binder | SPOT peptide array binding signal intensity |
| --- | --- |
| GATNNAPTLPKRKNP | 65.5 |

Target: SpHse1
Assay: as above
Outline: as §1

| Binder | SPOT peptide array binding signal intensity |
| --- | --- |
| GATNNAPTLPKRKNP | 11 |

Target: SpLsb1
Assay: as above
Outline: as §1

| Binder | SPOT peptide array binding signal intensity |
| --- | --- |
| GATNNAPTLPKRKNP | 118 |

Target: SpLsb4
Assay: as above
Outline: as §1

| Binder | SPOT peptide array binding signal intensity |
| --- | --- |
| GATNNAPTLPKRKNP | 6350 |

Target: SpMyo1
Assay: as above
Outline: as §1

| Binder | SPOT peptide array binding signal intensity |
| --- | --- |
| GATNNAPTLPKRKNP | ≤ 0 |

Target: SpNbp2
Assay: as above
Outline: as §1

| Binder | SPOT peptide array binding signal intensity |
| --- | --- |
| GATNNAPTLPKRKNP | 2 |

Target: SpPex13
Assay: as above
Outline: as §1

| Binder | SPOT peptide array binding signal intensity |
| --- | --- |
| GATNNAPTLPKRKNP | 3.5 |

Target: SpRvs167
Assay: as above
Outline: as §1

| Binder | SPOT peptide array binding signal intensity |
| --- | --- |
| GATNNAPTLPKRKNP | 1270 |

Target: SpSla1-D1-D2
Assay: as above
Outline: as §1

| Binder | SPOT peptide array binding signal intensity |
| --- | --- |
| GATNNAPTLPKRKNP | 7 |

Target: SpSla1-D3
Assay: as above
Outline: as §1

| Binder | SPOT peptide array binding signal intensity |
| --- | --- |
| GATNNAPTLPKRKNP | 15 |
